Data reported in PubChem BioAssay AID1159580 (chemical genetic matrix, 2015).
Hit rate of the full screen: of about 5,500 compounds, about 2,000 (36%) were called active. Roughly 18% stayed inconclusive and do not appear here. Rule as the data show it: active = normalized growth mostly below about 0.91 (no sharp cut-off); inconclusive = no clear call, values can overlap the other calls; inactive = mostly above about 0.92. The list shows a part of the results.

Test: chemical genetic growth profiling, strain panel (AID 1159580);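 also: tested at 20 µM; growth read once vehicle control cultures reached saturation at 30 °C; 1 = growth at the plate median or of vehicle wells; lower values mean less growth of the strain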
Conditions: S. cerevisiae deletion strains, growth OD

Measured: normalized growth

O=C(O)c1cc(=O)c2ccc(Cl)cc2[nH]1
inactive: locus YAL013W, strain DEP1, active compounds read low 1.01 | locus YAL021C, strain ccr4, active compounds read low 1 | locus YAL026C, strain drs2, active compounds read low 1.03 | locus YAL030W, strain snc1, active compounds read low 1.01 | locus YAL040C, strain CLN3, active compounds read low 1.01 | locus YBL061C, strain skt5, active compounds read low 1.02 | locus YBR009C, strain hhf1, active compounds read low 1.01 | locus YBR021W, strain FUR4, active compounds read low 1.01 | locus YBR023C, strain chs3, active compounds read low 1.02 | locus YBR171W, strain sec66, active compounds read low 1.03 | locus YBR229C, strain ROT2, active compounds read low 1.02 | locus YBR231C, strain swc5, active compounds read low 1.02 | locus YBR279W, strain paf1, active compounds read low 1.01 | locus YCL011C, strain gbp2, active compounds read low 1.02 | locus YCL016C, strain dcc1, active compounds read low 1.04 | locus YCL029C, strain bik1, active compounds read low 0.998 | locus YCL061C, strain MRC1 (second series), active compounds read low 1.01 | locus YCL061C, strain MRC1, active compounds read low 1.01 | locus YCL069W, strain vba3, active compounds read low 1.01 | locus YCR088W, strain abp1, active compounds read low 1.01 | locus YDL005C, strain med2, active compounds read low 1.02 | locus YDL035C, strain GPR1, active compounds read low 1.02 | locus YDL040C, strain nat1, active compounds read low 1.01 | locus YDL074C, strain BRE1, active compounds read low 1.06 | locus YDL101C, strain DUN1, active compounds read low 1.01 | locus YDL134C, strain PPH21, active compounds read low 1.01 | locus YDL185W, strain tfp1, active compounds read low 0.988 | locus YDL192W, strain arf1, active compounds read low 0.993 | locus YDR001C, strain nth1, active compounds read low 1.01 | locus YDR069C, strain doa4, active compounds read low 0.999 | locus YDR101C, strain arx1, active compounds read low 0.999 | locus YDR137W, strain rgp1, active compounds read low 1.01 | locus YDR150W, strain NUM1, active compounds read low 1.01 | locus YDR159W, strain sac3, active compounds read low 0.998 | locus YDR162C, strain NBP2, active compounds read low 1.01 | locus YDR195W, strain ref2 1 | locus YDR297W, strain sur2, active compounds read low 1.02 | locus YDR318W, strain mcm21, active compounds read low 0.989 | locus YDR334W, strain swr1, active compounds read low 1.01 | locus YDR335W, strain msn5, active compounds read low 1.03 | locus YDR363W, strain ESC2, active compounds read low 1.03 | locus YDR388W, active compounds read low 0.999 | locus YDR392W, strain spt3, active compounds read low 1.07 | locus YDR502C, strain sam2, active compounds read low 1.01 | locus YEL003W, strain gim4, active compounds read low 1.02 | locus YEL037C, strain rad23, active compounds read low 1.02 | locus YEL061C, strain CIN8 (second series), active compounds read low 1.01 | locus YEL061C, strain CIN8, active compounds read low 1.01 | locus YER002W, strain NOP16, active compounds read low 1.03 | locus YER015W, strain faa2, active compounds read low 1.02 | locus YER016W, strain bim1, active compounds read low 1.04 | locus YER110C, active compounds read low 0.99 | locus YER111C, strain swi4, active compounds read low 1.01 | locus YER155C, strain BEM2 (second series), active compounds read low 1.02 | locus YER155C, strain BEM2, active compounds read low 1.01 | locus YER167W, strain BCK2, active compounds read low 0.995 | locus YFR010W, strain ubp6, active compounds read low 0.986 | locus YGL078C, strain dbp3, active compounds read low 1 | locus YGL086W, strain mad1, active compounds read low 1 | locus YGL167C, strain pmr1, active compounds read low 1.01 | locus YGL173C, strain kem1, active compounds read low 1.02 | locus YGL227W, strain vid30, active compounds read low 1.04 | locus YGL240W, strain doc1, active compounds read low 1.01 | locus YGL248W, strain PDE1, active compounds read low 1.03 | locus YGL253W, strain hxk2, active compounds read low 1.02 | locus YGR078C, strain PAC10, active compounds read low 1.03 | locus YGR135W, strain pre9, active compounds read low 0.976 | locus YGR252W, strain gcn5, active compounds read low 0.992 | locus YHR013C, strain ard1, active compounds read low 1.04 | locus YHR027C, strain rpn1, active compounds read low 0.994 | locus YHR030C, strain SLT2, active compounds read low 1.01 | locus YHR079C, strain IRE1 (second series), active compounds read low 0.99 | locus YHR094C, strain hxt1, active compounds read low 0.992 | locus YHR129C, strain ARP1, active compounds read low 1.02 | locus YHR142W, strain chs7, active compounds read low 1.04 | locus YHR200W, strain rpn10, active compounds read low 0.992 | locus YIL066C, strain RNR3, active compounds read low 1.03 | locus YIL073C, strain SPO22, active compounds read low 0.979 | locus YIL125W, strain kgd1, active compounds read low 0.994 | locus YIR030C, strain dcg1, active compounds read low 0.995 | locus YJL092W, strain hpr5, active compounds read low 1.02 | locus YJL095W, strain BCK1 (second series), active compounds read low 1.03 | locus YJL095W, strain BCK1, active compounds read low 1.04 | locus YJL115W, strain asf1, active compounds read low 1.01 | locus YJL129C, strain trk1, active compounds read low 1.03 | locus YJL134W, strain LCB3, active compounds read low 1.01 | locus YJL154C, strain vps35, active compounds read low 1.01 | locus YJL164C, strain tpk1, active compounds read low 1.01 | locus YJL166W, strain qcr8, active compounds read low 1.02 | locus YJL168C, strain set2, active compounds read low 0.992 | locus YJL187C, strain SWE1 (second series), active compounds read low 1.04 | locus YJL187C, strain SWE1, active compounds read low 1.02
